# Measured values published in the supplement of paper PMC7184167.
# Where a name gives a salt, the structure may show the parent alone.
# Tested on: replication-induced senescent mouse newborn dermal fibroblasts (NBF)
# Experiment: relative cell viability of senescent cells (fraction); higher = less killing of senescent cells
# Settings: 1 µM; 3 days
# Protocol: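 Replication-induced senescent newborn mouse skin fibroblasts (NBFs) in 24-well plates were treated with a Selleck FDA-approved drug library at 1 µM for 3 days.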
row,SMILES,relative cell viability
1,CCCSc1ccc2[nH]c(NC(=O)OC)nc2c1 [Albendazole],1.08
2,CN(C)CC/C=C1/c2ccccc2Sc2ccc(Cl)cc21 [Chlorprothixene],1.1
3,Nc1ncnc2c1ncn2[C@@H]1O[C@H](CO)[C@@H](O)[C@H]1O [Adenosine],0.937
4,C#C[C@]1(O)CC[C@H]2[C@@H]3CCc4cc(O)ccc4[C@H]3CC[C@@]21C [Ethinyl Estradiol],0.86
5,O=C(O)c1cc(/N=N/c2ccc(S(=O)(=O)Nc3ccccn3)cc2)ccc1O [Sulfasalazine],1.3
6,CC(C)OC(=O)C(C(=O)OC(C)C)=C1SC=CS1 [Malotilate],1.04
7,Nc1ccc(S(=O)(=O)Nc2ncccn2)cc1 [Sulfadiazine],1.11
8,Cc1ccc(NC(=O)c2ccc(CN3CCN(C)CC3)cc2)cc1Nc1nccc(-c2cccnc2)n1 [Imatinib Mesylate (STI571)],0.939
9,CN(C)CCOc1ccc(/C(=C(/CCCl)c2ccccc2)c2ccccc2)cc1 [Toremifene Citrate],0.956
10,CS(=O)(=O)CCNCc1ccc(-c2ccc3ncnc(Nc4ccc(OCc5cccc(F)c5)c(Cl)c4)c3c2)o1,0.746
11,COc1cnc(NS(=O)(=O)c2ccc(N)cc2)nc1 [Sulfameter],0.763
12,CCCCc1nc2cc(/C=C/C(=O)NO)ccc2n1CCN(CC)CC [Pracinostat (SB939)],1.01
13,Cc1nc(C(=O)NCC(=O)O)c(O)c2ccc(Oc3ccccc3)cc12 [Roxadustat (FG-4592)],1.03
14,Cc1ccnc2c1NC(=O)c1cccnc1N2C1CC1 [Nevirapine],1.02
15,O=NN(CCCl)C(=O)NC1CCCCC1 [Lomustine],1.02
16,COc1cc2nc(N3CCN(C(=O)c4ccco4)CC3)nc(N)c2cc1OC [Prazosin HCl],0.927
17,Nc1ncn([C@@H]2O[C@H](CO)[C@@H](O)[C@H]2O)c(=O)n1 [Azacitidine],0.436
18,CCCc1nc(C(C)(C)O)c(C(=O)OCc2oc(=O)oc2C)n1Cc1ccc(-c2ccccc2-c2nnn[nH]2)cc1 [Olmesartan Medoxomil],0.252
19,CNC(=C[N+](=O)[O-])NCCSCc1ccc(CN(C)C)o1 [Ranitidine Hydrochloride],1.1
20,CC(=O)OCC(=O)[C@@]12N=C(C)O[C@@H]1C[C@H]1[C@@H]3CCC4=CC(=O)C=C[C@]4(C)[C@H]3[C@@H](O)C[C@@]12C [Deflazacort],1.04

row,SMILES,relative cell viability
1,CO[C@H]1C[C@@H]2CC[C@@H](C)[C@@](O)(O2)C(=O)C(=O)N2CCCC[C@H]2C(=O)O[C@H]([C@H](C)C[C@@H]2CC[C@@H](O)[C@H](OC)C2)CC(=O)[C@H](C)/C=C(\C)[C@@H](O)[C@@H](OC)C(=O)[C@H](C)C[C@H](C)/C=C/C=C/C=C/1C [Rapamycin (Sirolimus)],0.735
2,COc1ccc(/C=C/C(=O)Nc2ccccc2C(=O)O)cc1OC [Tranilast],1
3,Nc1nc(F)nc2c1ncn2[C@@H]1O[C@H](CO)[C@@H](O)[C@@H]1O [Fludarabine],0.0671
4,CCC(=O)OCC(=O)[C@@]1(OC(=O)CC)[C@@H](C)C[C@H]2[C@@H]3CCC4=CC(=O)C=C[C@]4(C)[C@@]3(F)[C@@H](O)C[C@@]21C [Betamethasone Dipropionate],0.902
5,Cn1cnc([N+](=O)[O-])c1Sc1ncnc2[nH]cnc12 [Azathioprine],0.986
6,"Cc1[nH]c(/C=C2\C(=O)Nc3ccccc32)c(C)c1CCC(=O)O [Orantinib (TSU-68, SU6668)]",0.577
7,CS(=O)(=O)OCCCCOS(C)(=O)=O [Busulfan],1.03
8,Nc1nc(Cl)nc2c1ncn2[C@H]1C[C@H](O)[C@@H](CO)O1 [Cladribine],0.924
9,Cc1ccc(F)c(NC(=O)Nc2ccc(-c3cccc4[nH]nc(N)c34)cc2)c1 [Linifanib (ABT-869)],0.927
10,NS(=O)(=O)Cc1noc2ccccc12 [Zonisamide],1.11
11,COc1ccc([C@]2(C#N)CC[C@@H](C(=O)O)CC2)cc1OC1CCCC1 [Cilomilast],0.332
12,COc1ccc(C2CNC(=O)C2)cc1OC1CCCC1 (stereo not given) [Rolipram],1.07
13,NC(=O)N1c2ccccc2CC(=O)c2ccccc21 [Oxcarbazepine],0.905
14,CCOC(=O)C1=C(COCCN)NC(C)=C(C(=O)OC)C1c1ccccc1Cl (stereo not given) [Amlodipine Besylate],0.987
15,CN(C)C/C=C/C(=O)Nc1cc2c(Nc3ccc(F)c(Cl)c3)ncnc2cc1O[C@H]1CCOC1 [Afatinib (BIBW2992)],0.539
16,CC(C(=O)O)c1cccc(Oc2ccccc2)c1 (stereo not given) [Fenoprofen Calcium],1.13
17,"CN1CCN(c2ccc3nc(-c4c(N)c5c(F)cccc5[nH]c4=O)[nH]c3c2)CC1 [Dovitinib (TKI-258, CHIR-258)]",0.589
18,Nc1nc2ccc(OC(F)(F)F)cc2s1 [Riluzole],0.836
19,Cn1c(=O)c2c(ncn2CC(O)CO)n(C)c1=O (stereo not given) [Dyphylline],0.335
20,Nc1ccn([C@@H]2CS[C@H](CO)O2)c(=O)n1 [Lamivudine],0.759
